Laboratory results from PubChem BioAssay (EPA / NIEHS).
Calls of active or inactive are those of the source. The calls were made as follows: active = hit-call score of the fitted dose curve at least 0.9, where 1 is the maximum; inactive = score below 0.9.

Legend:
[1] = APR_HepG2_CellCycleArrest_24hr: Apredica 24-hour HepG2 Assay for Cell Cycle Arrest (AID 2282905); settings: imaging, actives raise or lower the signal;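 also: cell cycle arrest scored as ratio of 2N to 4N nuclear DNA content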
In short: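 Compounds at 0.39–200 uM (0.5% DMSO) for 24 h, then fixed and Hoechst 33342 stained. Cell-cycle analysis of nuclear DNA content by high-content imaging, fitted bidirectionally versus DMSO.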

[2] = APR_HepG2_NuclearSize_24hr: Apredica 24-hour HepG2 Assay for Nuclear Size (AID 2282907); settings: high-content imaging, actives raise or lower the signal
In short: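 HepG2 cells exposed 24 h to compounds at 0.39–200 uM (0.5% DMSO), fixed, Hoechst 33342 stained and imaged at 20x; nuclear diameter measured by automated image analysis, fitted bidirectionally against DMSO controls.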

[3] = APR_HepG2_CellLoss_24hr: Apredica 24-hour HepG2 Assay for Cell Loss (AID 2282908); settings: high-content imaging
In short: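 HepG2 cells exposed 24 hr to 0.39–200 uM compound in duplicate at 0.5% v/v final DMSO. Cells fixed in 3.7% formaldehyde and Hoechst 33342-stained. Cell number came from nuclear imaging at 20x. Bidirectional fit versus DMSO.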

[4] = APR_HepG2_MitoticArrest_24hr: Apredica 24-hour HepG2 Assay for Mitotic Arrest (AID 2282910); settings: high-content imaging, actives raise or lower the signal
In short: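 HepG2 cells, 24 h exposure at 0.39-200 uM (10 concentrations, duplicate, 0.5% DMSO). Fixed, stained for phospho-histone H3 with Hoechst; imaged by high-content microscopy, bidirectional fit versus DMSO.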

[5] = APR_HepG2_MitoMembPot_24hr: Apredica 24-hour HepG2 Assay for Mitochondrial Membrane Potential (AID 2282911); settings: imaging, actives raise or lower the signal
In short: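 Human hepatoma HepG2 cultures received ten compound concentrations up to 200 uM for 24 hr. Membrane-potential dye signal, captured by automated fluorescence microscopy, was scored for gain or loss against DMSO controls.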

[6] = APR_HepG2_MitoMass_24hr: Apredica 24-hour HepG2 Assay for Mitochondrial Mass (AID 2282912); settings: high-content imaging, actives raise or lower the signal
In short: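 HepG2 cells exposed 24 hr to 0.39–200 uM compound, 0.5% v/v DMSO, in duplicate. Stained before fixation with 250 nM MitoTracker Red CMXRos for 30 min, then imaged at 20x with Hoechst nuclei. Fitted in both directions against DMSO.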

[7] = APR_HepG2_p53Act_24hr: Apredica 24-hour HepG2 Assay for p53 Activation (AID 2282913); settings: high-content imaging, actives raise or lower the signal;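 also: p53 protein immunofluorescence averaged per cell in HepG2 with Hoechst nuclei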
In short: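 Automated fluorescence imaging quantifies p53 immunostaining in HepG2 cells after a 24 hr exposure (0.39–200 uM, duplicate, 0.5% DMSO). Nuclei are located by Hoechst 33342 staining.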

[8] = APR_HepG2_CellCycleArrest_72hr: Apredica 72-hour HepG2 Assay for Cell Cycle Arrest (AID 2282914); settings: high-content imaging, actives raise or lower the signal
In short: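 Cell cycle arrest in HepG2 was scored from nuclear DNA content after 72 hr compound treatment (0.39–200 uM). Activity, either gain or loss, was fitted against the DMSO baseline.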

[9] = APR_HepG2_CellLoss_72hr: Apredica 72-hour HepG2 Assay for Cell Loss (AID 2282915); settings: high-content imaging
In short: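 HepG2 cells exposed 72 h to compound at 0.39–200 uM (10 concentrations, duplicate) in 0.5% DMSO. Fixed with 3.7% formaldehyde and Hoechst 33342-stained. Imaged at 20x; nuclear count gives cell number, fitted bidirectionally versus DMSO.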

[10] = APR_HepG2_MitoMembPot_72hr: Apredica 72-hour HepG2 Assay for Mitochondrial Membrane Potential (AID 2282917); settings: imaging, actives raise or lower the signal
In short: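 HepG2 cells dosed 72 hr with compound at 0.39–200 uM in duplicate, 0.5% v/v DMSO final. Mitochondria stained with 250 nM MitoTracker Red CMXRos for 30 min before formaldehyde fixation, imaged by high-content fluorescence; bidirectional fit versus DMSO.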

[11] = APR_HepG2_MitoticArrest_72hr: Apredica 72-hour HepG2 Assay for Mitotic Arrest (AID 2282918); settings: high-content imaging, actives raise or lower the signal
In short: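 Mitotic arrest in HepG2 is scored from phospho-histone H3 staining after 72 hr dosing across 0.39–200 uM, with DMSO at 0.5% v/v. Nuclei are identified by Hoechst 33342 and fluorescence intensity is quantified per cell.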

[12] = APR_HepG2_MicrotubuleCSK_72hr: Apredica 72-hour HepG2 Assay for Microtubule CSK Stabilty (AID 2282919); settings: HepG2 microtubule cytoskeleton, high-content imaging, actives raise or lower the signal
In short: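 HepG2 cells were exposed 72 hr to compound at 0.39–200 uM in duplicate (0.5% DMSO final), then fixed and permeabilized. Alpha-tubulin immunofluorescence was imaged by high-content microscopy, with bidirectional fitting against DMSO and taxol as positive control.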

[13] = APR_HepG2_P-H2AX_24hr: Apredica 24-hour HepG2 Assay for H2AX Phosphorylation (AID 2282920); settings: high-content imaging, actives raise or lower the signal
In short: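 Signal comes from a FITC-labeled secondary detecting phospho-histone H2A.x in fixed HepG2 cells, quantified by automated imaging at 20x. Dosing ran 24 hr across 0.39–200 uM with 0.5% v/v DMSO.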

[14] = APR_HepG2_StressKinase_72hr: Apredica 72-hour HepG2 Assay for Stress Kinase (AID 2282921); settings: HepG2 stress kinase (phospho-c-Jun) imaging, actives raise or lower the signal
In short: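 HepG2 cells treated 72 hr with 0.39–200 uM compound, 0.5% v/v DMSO, duplicate wells. After formaldehyde fixation and Triton permeabilization, stained with anti-phospho-c-Jun (1:500) and Cy3 secondary, imaged at 20x. Fitted in both directions against DMSO.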

[15] = APR_HepG2_StressKinase_24hr: Apredica 24-hour HepG2 Assay for Stress Kinase (AID 2282922); settings: HepG2 stress kinase (phospho-c-Jun) imaging, actives raise or lower the signal
In short: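 HepG2 cells exposed 24 h to 0.39–200 uM compound in duplicate (0.5% v/v DMSO final). Cells fixed in 3.7% formaldehyde, permeabilized and immunostained for phospho-c-Jun; read by high-content fluorescence imaging, fitted bidirectionally against DMSO.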

[16] = APR_HepG2_p53Act_72hr: Apredica 72-hour HepG2 Assay for p53 Activation (AID 2282923); settings: high-content imaging, actives raise or lower the signal;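 also: average cellular p53 protein immunofluorescence intensity in HepG2 cells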
In short: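 HepG2 cells exposed 72 h to 0.39–200 uM in 0.5% DMSO, duplicates. Fixed, permeabilized cells immunostained for p53 (Cy5) with Hoechst; imaged at 20x, fluorescence analyzed bidirectionally against DMSO.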

[17] = APR_HepG2_NuclearSize_72hr: Apredica 72-hour HepG2 Assay for Nuclear Size (AID 2282925); settings: high-content imaging, actives raise or lower the signal
In short: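 HepG2 cells dosed 72 h at 0.39–200 uM (10 concentrations, duplicate) in 0.5% v/v DMSO final. Fixed, Hoechst 33342-stained nuclei imaged; nuclear diameter measured by automated image analysis. Bidirectional fit versus DMSO.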

[18] = APR_HepG2_MitoMass_72hr: Apredica 72-hour HepG2 Assay for Mitochondrial Mass (AID 2282924); settings: high-content imaging, actives raise or lower the signal;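 also: MitoTracker Red CMXRos stain intensity per cell imaged as mitochondrial mass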
In short: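 HepG2 cells dosed 72 hr at 0.39–200 uM (0.5% DMSO), in duplicate. MitoTracker Red CMXRos 250 nM loaded 30 min before formaldehyde fixation; high-content fluorescence imaging, bidirectional fit versus DMSO.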

[19] = APR_HepG2_P-H2AX_72hr: Apredica 72-hour HepG2 Assay for H2AX Phosphorylation (AID 2282916); settings: imaging, actives raise or lower the signal;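 also: phospho-histone H2A.x immunostain intensity per cell marking DNA damage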
In short: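 HepG2 cells treated 72 h at 0.39–200 uM, 0.5% DMSO final, duplicates. Formaldehyde-fixed, Triton-permeabilised, immunostained for phospho-H2A.x with Hoechst; fluorescence imaged at 20x, bidirectional fit versus DMSO.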

Measured: AC50

COCCOCCOCCOC
inactive: [1] | [2] | [3] | [4] | [5] | [6] | [7] | [8] | [9] | [10] | [11] | [12] | [13] | [14] | [15] | [16] | [17]

CC(C)=CCC/C(C)=C\CO
inactive: [1] | [2] | [3] | [4] | [5] | [6] | [7] | [8] | [9] | [10] | [11] | [12] | [13] | [15] | [16] | [17]
active: [18] 94.5 µM

COc1ccc(/C=C/S(=O)(=O)NC(=O)c2ccc(C)cc2Cl)cc1
inactive: [2] | [3] | [4] | [6] | [7] | [8] | [12] | [14] | [15] | [17]
active: [1] 102 µM | [5] 14.7 µM | [9] 57.3 µM | [19] 100 µM | [11] 102 µM | [13] 106 µM | [16] 113 µM

CCNc1ccccc1
inactive: [1] | [2] | [3] | [4] | [5] | [6] | [7] | [8] | [9] | [10] | [11] | [12] | [13] | [14] | [15] | [16] | [18] | [17]

O=c1[nH]c2ccc(S(=O)CCN3CCC(Cc4ccc(F)cc4)CC3)cc2o1 (stereo not drawn)
active: [8] 99.9 µM | [9] 76.1 µM
inactive: [1] | [2] | [3] | [4] | [5] | [6] | [7] | [10] | [11] | [12] | [13] | [15] | [16] | [18] | [17]

O=C1OC(=O)C2C3C=CC(C3)C12 (stereo not drawn)
inactive: [1] | [2] | [3] | [4] | [5] | [6] | [7] | [8] | [9] | [19] | [11] | [12] | [13] | [15] | [16] | [18] | [17]
